Bioassay records as filed in PubChem.
12-LOX inh: ALOX12 (human) lipoxygenase inhibition; AID 1671190; 580,000 tested, 1.1% active; Potency, µM (doses to about 108 µM), inactives show top-dose activity change, negative = inhibition, usual class: inhibitors; purified 12hLO, xylenol orange hydroperoxide absorbance; further: potency means the concentration at half of the fitted maximal effect; on the % scale 0 is the no-effect control and ±100 the full control effect
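Hydroperoxide product was detected by ferrous iron/xylenol orange as the 573 to 405 nm absorbance ratio. Arachidonic acid at 40 uM (final) was turned over for 30 min at room temperature by 150 nM human 12hLO, pH 7.0 Hepes buffer, after 15 min compound preincubation.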
GRP78 ERSR act: ER stress response induction in glioma | AID 602332 | 420,000 tested, 0.02% active | U87-MG GRP78 promoter luciferase reporter, 16 h | Potency, µM, inactives show top-dose activation, usual class: activators; further: potency means the concentration at half of the fitted maximal effect; series mostly up to about 76 µM; % of control where 0% means no effect; nearly all actives have a fitted effect of over 35% in size
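ERSR induction read as luciferase luminescence (Bright-Glo, 10 min at room temperature) in stably transfected human U87-MG glioma cells exposed to compounds for 16 h, using GRP78 as sensor.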
TRPML1 inh: blocks the human TRPML1 channel. activity change, negative = inhibition, % (test concentration not listed). 390,000 tested, 0.02% active. TRPML1-inducible cells, Ca2+ dye fluorescence, FDSS; stronger effect = lower value; inhibition of EC80 agonist-evoked calcium signal; in the data active means activity change below about -50%; inconclusive means between about -30% and that limit;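 further: stimulus is agonist 54-4 at its EC80 concentration; on the % scale 0 is the no-effect control and ±100 the full control effect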
Target sequence (Q9GZU1 whole entry, looked up): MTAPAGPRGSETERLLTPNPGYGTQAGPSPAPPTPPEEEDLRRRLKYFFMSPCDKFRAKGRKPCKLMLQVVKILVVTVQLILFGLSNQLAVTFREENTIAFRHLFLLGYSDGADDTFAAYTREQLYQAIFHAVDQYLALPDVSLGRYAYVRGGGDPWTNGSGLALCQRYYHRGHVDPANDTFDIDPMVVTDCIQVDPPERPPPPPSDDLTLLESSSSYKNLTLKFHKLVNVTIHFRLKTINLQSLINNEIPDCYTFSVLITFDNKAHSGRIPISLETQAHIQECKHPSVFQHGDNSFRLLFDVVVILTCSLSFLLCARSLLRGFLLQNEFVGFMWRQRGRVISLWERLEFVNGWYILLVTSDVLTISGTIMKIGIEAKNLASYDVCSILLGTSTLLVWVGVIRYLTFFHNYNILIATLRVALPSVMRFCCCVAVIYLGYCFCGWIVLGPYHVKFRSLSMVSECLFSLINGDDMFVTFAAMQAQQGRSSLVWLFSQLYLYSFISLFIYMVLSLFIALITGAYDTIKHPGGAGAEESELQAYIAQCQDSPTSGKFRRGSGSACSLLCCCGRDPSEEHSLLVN
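TRPML1-DL cells, Tet-induced overnight (~16 h, 37 °C) at 1,500 cells/well, were loaded with Ca8 no-wash dye plus quencher for 45-90 min at room temperature. Compounds were pinned during FDSS kinetic reading; agonist 54-4 at EC80 (4 uM final) then added.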
Vif-APOBEC3F blk: Vif-A3F binding inhibition; HeLa A3F-eYFP + Vif (tagged APOBEC3F with the HIV-1 protein that degrades it), YFP fluorescence increase; 390,000 tested, 0.2% active; Potency, µM (top dose mostly 46.1 µM), inactives show top-dose activity, negative = active; further: potency means the concentration at half of the fitted maximal effect; % of control where 0% means no effect; nearly all actives have a fitted effect of over 65% in size
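HeLa cells stably expressing A3F-eYFP plus Vif, plated and incubated overnight at 37 deg C, then exposed to compounds overnight at 37 deg C. Blocked degradation read as raised yellow fluorescence (Ex 488/Em 500-530).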
Vif-A3G inh: inhibitors of Vif-APOBEC3G interaction; AID 602310; Potency, µM (top dose mostly 46.1 µM), for inactives: at the highest dose activity, negative = active, most hits filed as inhibitors; 410,000 tested, 0.076% active; Q9HC16; HeLa A3G-eYFP + Vif (tagged APOBEC3G with the HIV-1 protein that degrades it), YFP fluorescence, overnight; further: potency means the concentration at half of the fitted maximal effect; on the % scale 0 is the no-effect control and ±100 the full control effect; nearly all actives have a fitted effect of over 60% in size
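HeLa cells stably expressing Vif and C-terminally eYFP-tagged A3G, seeded overnight at 37 deg C, then exposed to compound by pintool overnight at 37 deg C. Rise in yellow fluorescence (Ex 488/Em 500-530, Acumen) marks blocked Vif-driven A3G degradation.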
TRPML1 agonist: activates the human TRPML1 channel; Q9GZU1; TRPML1-expressing cells, Ca2+ dye fluorescence, FDSS; activation, % (no concentration beside the values); 410,000 tested, 0.12% active; AID 624414; in the data active means activation above about 50%; inconclusive means mostly about 30% to 49%; further: 0% is about no effect
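Agonist activity was taken from a 110 s kinetic Ca2+ dye read on the FDSS after pinning compounds onto TRPML1-DL cells. The cells were seeded at 1,500/well with Tet inducer, incubated about 16 h, then dye-loaded at room temperature.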
Starred values were filed as active, the others as inactive; ? = inconclusive; . = not tested or not shown; [ ] = remark or other dose. Sampled rows, rich in hits. Any-hit rate of the full collection: about 1.3%. Unless noted, the call rests on the fitted dose curve; in most records, active means well fitted curve in the direction sought with a large enough effect; inconclusive means small, poorly fitted or top-dose-only effect, or another doubt; inactive means no such curve, though single readings can be large; an effect the other way counts as inactive or inconclusive.

SMILES	12-LOX inh	GRP78 ERSR act	TRPML1 inh	Vif-APOBEC3F blk	Vif-A3G inh	TRPML1 agonist
Cc1nn(CN2CCN(S(=O)(=O)c3ccc(C(C)C)cc3)CC2)c(=O)c2ccccc12	0%	.	.	.	.	.
O=C(CSc1nnc(SCc2ccccc2)s1)N/N=C/C=C/c1ccccc1[N+](=O)[O-]	1%	-4%	-24	1%	-1%	1
C=C(C)CN1CCN(c2nc3c(c(=O)[nH]c(=O)n3C)n2Cc2ccc(Cl)cc2)CC1	-2%	.	.	.	.	.
Cc1cc(O)ccc1NC(=O)COc1ccc2c(=O)c(-c3ccccc3)c(C)oc2c1	9%	.	.	.	.	.
COc1cccc(-c2nc3ccccc3c(=O)n2NC(=O)c2ccc(F)cc2Cl)c1	-8%	.	.	.	.	.
COc1ccc2ccccc2c1C1CC(=O)N2CN(Cc3ccco3)CSC2=C1C#N (stereo not drawn)	?	-3%	-2	-3%	-9%	0
CCOc1cc(NC(=S)NCC2CCCO2)c(OCC)cc1NC(=O)c1ccccc1C (stereo not drawn)	-32%	2%	4	-5%	-2%	0
CC1(C)CC(CCN2CCCCC2)(c2cccc(C(F)(F)F)c2)CCO1 (stereo not drawn)	1.8µM*	.	.	.	.	.
Cn1c(N)c(C(=O)CSc2ccc3ccccc3n2)c(=O)n(C)c1=O	-6%	.	.	.	.	.
Cn1c(SCC(=O)NC2CCCCCC2)nnc1-c1ccc(Cl)cc1	38%	.	.	.	.	.
CC(C)(C)c1ccc(OCCNCc2ccccc2)cc1	?	1%	-1	-1%	-7%	-1
Cc1ccncc1-c1c(C)nn2c1N(Cc1ccc(C(=O)O)cc1)CCC2	16µM*	.	.	.	.	.
COc1ccc(C(=O)/C=C/Nc2ccc([N+](=O)[O-])cc2C)c(OC)c1	?	1%	13	22µM*	-3%	3
S=C(N/N=C1\CCc2ccccc21)NC1CCCCC1	45µM*	1%	-10	-5%	3%	0
CN(C)c1ccc(C=C2C(=O)c3ccccc3C2=O)cc1	.	-2%	.	.	0%	51*
Cc1cccc(C(=O)NNC(=S)NC(=O)/C=C/c2cccs2)c1	35µM*	.	.	.	.	.
Cc1ccc(S(=O)(=O)Nc2ccc3cc([N+](=O)[O-])ccc3c2[N+](=O)[O-])cc1	22µM*	-7%	-5	?	-17%	0
COc1cccc(-n2c(=O)c3ccccc3n3c(=S)[nH]nc23)c1	?	-5%	-51*	-24%	8%	-1
Cc1cc(=O)oc2cc(OCC(=O)c3ccc(OC(F)F)cc3)ccc12	0%	.	.	.	.	.
CN1/C(=C/c2cccc[n+]2CCO)Sc2ccccc21	45µM*	-4%	1	8%	-8%	0
CC(C)(C)N(CC#CCC(O)(c1ccccc1)c1ccccc1)CCO	7.9µM*	-2%	-19	-26%	-2%	0
CC(C)(C)NC(=S)NC(=O)C12CCC3CC(CC(C3)C1)C2	32µM*	-3%	17	2%	-6%	1
Cc1cc(Br)ccc1OCCNCc1ccccc1	6.3µM*	5%	-5	-19%	-4%	1
CC(=O)c1ccc(NC(=O)CN2CCN(c3ccccc3)CC2)cc1	11µM*	-2%	-28	-7%	-8%	0
COc1ccccc1C(=O)N1CCN(c2oc(-c3cccc(C)c3)nc2C#N)CC1	-54%	.	.	.	.	.
SMILES	12-LOX inh	GRP78 ERSR act	TRPML1 inh	Vif-APOBEC3F blk	Vif-A3G inh	TRPML1 agonist
O=C(NNC(=S)NC(=O)c1ccc(F)cc1)c1ccncc1	?	-6%	-4	?	-6%	0
CC(C)C[C@H]1CCC[C@H](CC(C)C)[N+]1(C)C	14µM*	.	.	.	.	.
Cc1ccc(CNC(=O)c2cnccn2)s1	-6%	.	.	.	.	.
O=S(=O)(c1ccc2nc(NC3CCCCC3)ccc2c1)N1CCCC1	11µM*	.	.	.	.	.
COc1ccc(C2=NOC(C(=O)Nc3ccc(C(C)=O)cc3)C2)cc1OC (stereo not drawn)	6%	-1%	2	-1%	1%	0
O=S(=O)(c1ccccc1F)N1CCN(Cc2coc(-c3cccs3)n2)CC1	-17%	.	.	.	.	.
COc1cc(C=O)c(Br)cc1OCC(=O)NCCc1ccccc1	-12%	-3%	-12	1%	1%	0
COc1ccccc1Cc1nc2ccccc2nc1SC(C)C(=O)NCc1ccco1 (stereo not drawn)	-3%	.	.	.	.	.
CC(=O)c1c(C)[nH]c(C(=O)/C(C#N)=C\c2ccc(F)cc2)c1C	35µM*	.	.	.	.	.
